# Only a selection was taken, and hits are over-represented in it overall.
# ROC1-CUL1 inh = inhibitors of human ROC1-CUL1 ubiquitin ligase activity. inhibition, % at 10 µM. in vitro K48 di-Ub FRET, acceptor:donor ratio, 45 min. E3 ubiquitin-protein ligase RBX1 (Homo sapiens) + Cullin-1 (Homo sapiens), P62877+Q13616. actives 0.6% (n = 140,000); in the data active means inhibition above about 25%
# Target sequence (P62877 whole entry, looked up): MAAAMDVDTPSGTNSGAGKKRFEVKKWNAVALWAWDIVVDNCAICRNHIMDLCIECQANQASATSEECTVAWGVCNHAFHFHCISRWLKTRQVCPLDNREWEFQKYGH
# Target sequence (Q13616 whole entry, looked up): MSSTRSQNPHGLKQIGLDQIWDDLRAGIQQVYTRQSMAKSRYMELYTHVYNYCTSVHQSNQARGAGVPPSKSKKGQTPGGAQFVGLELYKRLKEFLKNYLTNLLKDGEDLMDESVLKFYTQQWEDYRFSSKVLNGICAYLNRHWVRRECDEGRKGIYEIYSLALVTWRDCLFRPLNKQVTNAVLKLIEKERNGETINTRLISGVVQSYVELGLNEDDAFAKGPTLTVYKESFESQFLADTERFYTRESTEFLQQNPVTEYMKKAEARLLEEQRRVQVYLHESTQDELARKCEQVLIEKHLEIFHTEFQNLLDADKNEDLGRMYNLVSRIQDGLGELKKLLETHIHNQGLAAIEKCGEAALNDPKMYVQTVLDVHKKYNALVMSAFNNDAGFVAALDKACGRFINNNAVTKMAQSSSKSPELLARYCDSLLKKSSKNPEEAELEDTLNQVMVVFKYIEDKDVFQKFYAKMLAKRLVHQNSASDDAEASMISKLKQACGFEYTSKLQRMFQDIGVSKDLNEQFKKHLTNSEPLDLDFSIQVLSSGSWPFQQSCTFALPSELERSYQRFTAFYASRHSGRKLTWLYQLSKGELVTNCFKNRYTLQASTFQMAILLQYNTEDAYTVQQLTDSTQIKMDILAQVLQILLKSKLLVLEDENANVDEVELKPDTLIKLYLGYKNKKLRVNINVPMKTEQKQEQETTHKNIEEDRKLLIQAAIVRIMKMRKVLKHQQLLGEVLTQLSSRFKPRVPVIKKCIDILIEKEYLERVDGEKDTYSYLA
# * marks the source's active call; other numbers are inactive results.
SMILES,ROC1-CUL1 inh
CC(/C=C/C(=O)c1ccc(C)cc1)=C\c1ccccc1,1
CCc1ccc(S(=O)(=O)N2CCN(C(=O)C3CCCC3)CC2)cc1,9
Cc1ccccc1COc1ccc(Br)cc1/C=C1\C(=O)NN(c2ccccc2)C1=O,49*
Cc1cccc(OCCCOc2ccc(Br)cc2/C=C2\C(=O)NN(c3ccccc3)C2=O)c1,57*
CCC(=O)N1CCC2(CCCN(Cc3cccc(OC)c3)C2=O)C1 (stereo unspecified),-7
CN1C(=O)C(Cc2cc(Cl)ccc2O)=NC1=S,27*
COc1ccc2c(c1)C(=O)CC(O)(C(F)(F)F)O2 (stereo unspecified),1
CSc1ccc(C(=O)/C=C/c2ccccc2)cc1,3
CC(C)(C)c1ccc(C(=O)NNC(=O)c2cccs2)cc1,-5
Cc1ccc(OCC(O)CN2CCN(C)CC2)cc1 (stereo unspecified),2
COc1ccc(N2C(=O)/C(=C/c3cc(C)n(-c4ccc(NC(C)=O)cc4)c3C)C(=O)NC2=S)cc1,7
O=C1Oc2ccc3ccccc3c2C(=O)C1CC1C(=O)Oc2ccc3ccccc3c2C1=O (stereo unspecified),32*
CCOc1cc(C2c3c(n[nH]c3-c3ccc(C)cc3)OC(=N)C2C#N)ccc1O (stereo unspecified),-6
O=C1/C(=C/c2ccccc2OCc2ccccc2Cl)C(c2ccccc2)=NN1c1ccc([N+](=O)[O-])cc1,-3
CSCc1ccc2sc3ccccc3c(=O)c2c1,-3
O=C(O)c1ccc(CNC2CCCCCC2)cc1,-2
O=C1C(=Nc2ccc(F)cc2)C(N2CCCCC2)C(=O)c2ccccc21 (stereo unspecified),50*
CN(C)C1(C(=O)N2CCC(O)(c3ccccn3)CC2)Cc2ccccc2C1,0
CC(C)C(=O)NCCC(c1ccccc1)c1ccccc1,-10
O=C1NC(=S)N(c2ccc(F)cc2)C(=O)/C1=C\c1ccc(N2CCOCC2)o1,-4
O=C(O)c1ccc(N2N=C(c3ccccc3)/C(=C/c3ccco3)C2=O)cc1,33*
C=CCC(=O)N1CCc2onc(-c3ccc(Cl)cc3)c2C1,-1
O=C1NC(=S)N(c2cccc(Br)c2)C(=O)/C1=C/c1ccc(O)cc1,6
Cc1c(Sc2c(C)n(C)n(-c3ccccc3)c2=O)c(=O)n(-c2ccccc2)n1C,2
CN1C(=O)N(C)C2(O)c3ccccc3C(=O)C12O (stereo unspecified),-8
SMILES,ROC1-CUL1 inh
CC1=NNc2nc3c(c(=O)n(Cc4ccc(C)cc4)c(=O)n3C)n2C1C (stereo unspecified),8
Cc1cc(C)c(C#N)c(SCc2[nH]nc3c2C(c2cccnc2)C(C#N)C(=N)O3)n1 (stereo unspecified),-1
CN(C)Cc1ccccc1Sc1ccc(Br)s1,0
Fc1ccc(-c2cc[n+]3cc(Cl)ccc3n2)cc1,2
O=C1NN(c2ccc(F)c(Cl)c2)C(=O)/C1=C/c1ccc(-c2cccc(Cl)c2)o1,-8
COc1cc(CC2(CCC(=O)NCCCOc3cccnc3)CCC(=O)N2)ccc1F (stereo unspecified),-5
COC12C=CC(CC1)C1C(=O)c3c(OC(=O)OCc4ccccc4)ccc(O)c3C(=O)C12 (stereo unspecified),27*
CCc1ccc(C)c(OC(=O)c2ccc(C)cc2)c1,-7
COc1ccc(NC(=O)C2C(C)=Nc3nc(SCc4ccccc4C)nn3C2c2ccc(Br)cc2)cc1 (stereo unspecified),0
O=c1cc(-c2ccccc2)c2c(=O)[nH][nH]c2[nH]1,0
COc1ccc(CC2(Cc3ccc(OC)cc3)C=C(C)OC2=O)cc1,17
COc1cc(SC)ccc1C(=O)NCCc1ccc(S(=O)(=O)N2CCCC2)cc1,-6
COc1cc(OC)cc(C(=O)NCc2ccccn2)c1,2
CCOc1cc(C(c2c(C)[nH][nH]c2=O)c2c(C)[nH][nH]c2=O)cc(Br)c1OCc1cccc2ccccc12,26*
COc1cc(/C=C2\C(=O)N(c3ccc(C)cc3)N=C2C)ccc1OCC(=O)Nc1ccc(C(=O)O)cc1,-2
Cc1ccc(C(=O)c2coc3c2cc(O)c2ccccc23)cc1,-8
COc1ccc(C(=O)Oc2c(Sc3ccc(C)cc3)c(C)nn2C(C)(C)C)cc1OC,-8
CCCCNS(=O)(=O)c1cc(C(C)C)ccc1OC,-17
Cc1cc(-c2ccccc2)nn1-c1nc2ccccc2s1,-3
Cc1ccc(N2C(=O)/C(=C\c3ccc(-c4ccc(Cl)c(C(=O)O)c4)o3)C(=O)NC2=S)cc1,63*
C=CCN1C(=O)/C(=C\c2cccc(OC)c2OC)C(=O)NC1=S,-6
COc1cc(/C=C2\SC(=O)N(Cc3ccc(F)cc3)C2=O)ccc1OCc1ccc(C(=O)O)cc1,17
C#CCOc1ccc(/C=C/c2[nH]c(=O)[nH]c(=O)c2[N+](=O)[O-])cc1OC,3
CCCC1=NN2C(=N)/C(=C/c3ccc(OS(=O)(=O)c4ccccc4)cc3)C(=O)N=C2S1,11
COc1ccc(C2C(C(=O)/C=C/c3ccccc3)C(=O)C(=O)N2c2ccccc2)cc1 (stereo unspecified),3
SMILES,ROC1-CUL1 inh
Cc1ccc(C(=O)Nc2cccc(C(=O)O)c2)cc1S(=O)(=O)N1CCCC1,5
CSc1nc(-c2ccc(Cl)cc2)c(C#N)c(=O)[nH]1,9
OC1c2ccccc2CCc2sccc21 (stereo unspecified),-2
CCOc1cc(/C=C2/SC(=Nc3ccc4ccccc4c3)NC2=O)cc(Cl)c1OCC(=O)O,99*
NS(=O)(=O)c1ccc(CNC(=O)/C=C/c2c(Cl)cccc2Cl)cc1,16
CC1=NN(c2ccccc2)C(=O)C1c1ccccc1 (stereo unspecified),3
O=C1NN(c2cccc(F)c2)C(=O)/C1=C\c1cccc(OC(=O)c2cccs2)c1,27*
CC1=C(C#N)C(=O)N(CCc2ccccc2)C(=O)/C1=C/c1ccc(-c2ccc(S(N)(=O)=O)cc2)o1,26*
Cc1c(N2C(=O)/C(=C/c3ccc(Cl)cc3Cl)SC2=S)c(=O)n(-c2ccccc2)n1C,-2
CCOc1ccc(/C=C2\SC(=Nc3ccc(F)cc3)NC2=O)cc1OC,5
CCCCn1c(CN(C)CCCN2CCCC2)cnc1S(=O)(=O)CC,8
O=C(N/N=C/c1cc([N+](=O)[O-])ccc1O)c1ccccn1,-13
O=C1NC(=S)N(c2ccccc2)C(=O)/C1=C/c1ccc(Sc2ccc(Cl)cc2)s1,33*
COc1ccc2c(c1)Cc1sc(NC(=O)c3ccccc3C)nc1-2,32*
CCN1CC=C2C(C#N)C(=N)C(C#N)(C#N)C(c3cccc(F)c3)C2C1 (stereo unspecified),47*
COc1nc(Cl)cc(C)c1C(=O)O,4
O=C1CCC(C(=O)N/N=C/c2ccc3c(c2)OCO3)=NN1,-6
CCc1noc(C)c1C(=O)Nc1cccc(Cl)c1Cl,-4
FC(F)(F)c1nnc2sc(COc3ccc(Cl)cc3)nn12,2
Fc1ccccc1C1Nc2ccc3ccccc3c2C2C=CCC21 (stereo unspecified),-7
COCCN(C(=O)c1csc2nc(-c3ccccc3C)cn12)C(C)C,3
Cc1ccc(CSCCNC(=O)CN2C(=O)c3cccc4cccc2c34)cc1,1
O=C(Cn1cccn1)N1CCCC(CCc2ccccc2)C1 (stereo unspecified),-3
COc1cc(/C=C2\C(=O)NN(c3ccccc3)C2=O)cc(Br)c1OCCCOc1ccccc1,3
COc1cccc(/C=C2\N=C(SC)SC2=O)c1OCc1ccccc1,-3
CCOc1ccc(/C=C2\C(=O)NC(=S)N(c3cccc(C)c3C)C2=O)cc1,-1
